Measured values: PMC4336329 (PLoS ONE, 2015)
Out of some 310,000 compounds screened, about 14,000 (4.5%) showed an effect of 50% or more. Effects have a minus sign here. The entries come from a sample that favours strong results as a whole.

The molecules below were run against human ether-à-go-go-related gene (hERG) potassium channel (human, UniProt Q12809) (assay: primary screen, population patch clamp on CHO cells stably expressing hERG; higher = less effect of the substance).
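Further: peak tail current of the secondary pulse compared with the same well before compound.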

Sequence of human ether-à-go-go-related gene (hERG) potassium channel (Q12809 whole entry, looked up): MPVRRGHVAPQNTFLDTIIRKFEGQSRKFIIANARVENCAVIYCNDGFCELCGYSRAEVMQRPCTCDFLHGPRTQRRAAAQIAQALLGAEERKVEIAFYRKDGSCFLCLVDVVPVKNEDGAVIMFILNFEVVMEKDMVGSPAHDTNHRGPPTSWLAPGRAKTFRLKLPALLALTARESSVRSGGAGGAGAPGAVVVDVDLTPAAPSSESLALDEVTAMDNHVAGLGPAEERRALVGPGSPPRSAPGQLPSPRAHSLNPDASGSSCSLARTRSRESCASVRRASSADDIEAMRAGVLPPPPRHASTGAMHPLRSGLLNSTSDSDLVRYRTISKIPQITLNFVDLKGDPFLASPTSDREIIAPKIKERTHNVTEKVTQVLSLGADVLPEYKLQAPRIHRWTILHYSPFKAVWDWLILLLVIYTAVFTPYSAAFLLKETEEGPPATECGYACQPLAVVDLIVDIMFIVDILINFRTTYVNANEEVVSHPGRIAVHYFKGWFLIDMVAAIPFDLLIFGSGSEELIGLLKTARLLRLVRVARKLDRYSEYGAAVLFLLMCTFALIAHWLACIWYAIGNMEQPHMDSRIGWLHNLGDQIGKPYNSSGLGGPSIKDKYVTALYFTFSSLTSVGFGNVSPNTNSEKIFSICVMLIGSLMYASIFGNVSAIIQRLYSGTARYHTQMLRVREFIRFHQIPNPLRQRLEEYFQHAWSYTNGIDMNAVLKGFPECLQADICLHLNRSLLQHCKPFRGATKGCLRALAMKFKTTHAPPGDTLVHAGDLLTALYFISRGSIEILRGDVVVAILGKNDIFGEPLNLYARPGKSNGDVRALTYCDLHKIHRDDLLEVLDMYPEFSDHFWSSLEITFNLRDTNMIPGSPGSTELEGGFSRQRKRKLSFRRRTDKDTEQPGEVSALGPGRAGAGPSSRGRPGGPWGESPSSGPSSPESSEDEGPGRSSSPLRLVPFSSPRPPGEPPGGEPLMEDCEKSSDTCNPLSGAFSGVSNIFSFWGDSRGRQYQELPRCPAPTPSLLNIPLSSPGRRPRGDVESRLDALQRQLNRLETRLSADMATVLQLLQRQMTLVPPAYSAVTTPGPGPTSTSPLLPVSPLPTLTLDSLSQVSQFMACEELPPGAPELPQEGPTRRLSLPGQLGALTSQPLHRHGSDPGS

SMILES	hERG current change (%, negative = inhibition) at 10uM [%]
O=C(Nc1ccc(N2CCN(C(=O)c3ccccc3)CC2)c(Cl)c1)c1ccc(Br)o1	-58.2
C[C@@H](C(=O)NC1CCCC1)N1C(=O)N2CCc3c([nH]c4ccccc34)[C@@]2(C)C1=O	-27.5
Cc1ccc(Oc2nnc(-c3ccc(C)cc3)c3ccccc23)cc1	2.75
CN(CC(=O)NCc1cccnc1)S(=O)(=O)c1ccc(F)cc1	21.3
CC(=O)N1CCN(c2ccc(Oc3ccc([N+](=O)[O-])c(C(F)(F)F)c3)cc2)CC1	-59.9
CCCCNC(=O)CSc1nc2cc3c(cc2c(=O)n1CCCC(=O)NCCc1ccc(OC)c(OC)c1)OCO3	1.71
COc1ccc(NC(=O)COC(=O)C2CC2)c(OC)c1	-0.146
CN(C)S(=O)(=O)c1cccc(C(=O)NCCNC(=O)c2cccc(S(=O)(=O)N(C)C)c2)c1	15.9
COC(=O)c1cc(Br)ccc1OC(=O)c1cccnc1	7.06
O=S(=O)(Nc1nc2ccccc2nc1Nc1ccc(N2CCOCC2)cc1)c1cc(Cl)ccc1Cl	-0.376
CCOC(=O)CSC1=C(C#N)C(c2ccc(C)cc2)C(C(=O)OC)C(=O)N1 (stereo not drawn)	-4.56
COc1cccc(NC(=O)CSc2nc3ccccc3c(=O)n2C)c1	-7.76
CN(C)c1cc(-c2ccc(Cl)cc2)oc(=O)c1Cl	-6.67
O=C(NC1CCN(Cc2ccccc2)CC1)C(NS(=O)(=O)c1cccc2nsnc12)c1ccccc1 (stereo not drawn)	-44.6
O=C(NNC(=O)C1CC=CCC1C(=O)O)c1ccc(Cl)cc1 (stereo not drawn)	20.6
O=C(Cc1c(F)cccc1Cl)NCCCn1ccnc1	-24.6
CN1CCN(C(CNC(=O)c2ccc(Br)o2)c2ccc(F)cc2)CC1 (stereo not drawn)	-17.5
O=C(O)c1ccccc1C(=O)NCC(O)COc1ccc(Cl)cc1 (stereo not drawn)	2.34
CCc1noc(C)c1C(=O)Nc1cccc(S(=O)(=O)N2CCCCCC2)c1	-56
C[C@H](NC(=O)c1cc2cc(Cl)ccc2n1C)C(=O)N1CCC[C@H]1C(=O)O	13.7
Cn1c(CC(=O)NNC(=O)c2ccc(F)cc2F)nc2ccccc21	-7.56
CCOc1ccccc1CN1CCN(C2CCSCC2)CC1CCO (stereo not drawn)	-25.9

SMILES	hERG current change (%, negative = inhibition) at 10uM [%]
CCC(CC)C(=O)N1CC(=O)Nc2ccc(Br)cc2C1c1ccccc1 (stereo not drawn)	-73.5
O=[N+]([O-])c1ccccc1CNCCCCO	-3.05
CSc1nnc2c(n1)OC=Nc1ccc(Br)cc1-2	-11.7
CCOC(CNC(=O)c1ccc2nc(N3CCC(C)CC3)sc2c1)OCC	10.6
C1CN(CCN2CCOCC2)CCN1	21
O=C1c2ccc(Cl)cc2S(=O)(=O)c2cccc(C(=O)N3CCN(c4ccc(Cl)cn4)CC3)c21	-39.9
COc1ccc(C2CC(c3cccs3)=NN2C(=O)CSC2=NCCS2)cc1 (stereo not drawn)	-11
CCc1nc2cc(CC(=O)O)ccc2o1	8.35
CC1CCCN(CCCNC(=O)CN2C(=O)COc3ccccc32)C1 (stereo not drawn)	-4.59
Cc1ccc(-c2nnc(NC3CCCCC3)c3ccccc23)cc1S(=O)(=O)N1CCN(C)CC1	-54.6
CCCOP(=O)(OCCC)C(Nc1ccc(C(C)C)cc1)c1ccc([N+](=O)[O-])cc1 (stereo not drawn)	3.7
COc1ccc(NC(=O)c2ccccc2NC(=O)c2ccco2)cc1	18.5
CCOc1ccc(CN2CCN(Cc3cccn3-c3nccs3)CC2CCO)cc1 (stereo not drawn)	-76.1
CCCOC(=O)c1ccc(NC(=O)c2cc(OC)c(OC)c(OC)c2Br)cc1	8.82
CCCCc1c(O)c2ccccc2[nH]c1=O	0.685
COc1ccc(-n2c(C)cc(C(=O)COC(=O)c3cc(NC(=O)c4cccs4)c(OC)c(OC)c3)c2C)cc1	6.03
CCCn1c2c(c(=N)c3c1CCC3)CCCC2.I	6.05
COC(=O)c1ccc(CN2CCC(CO)(CCOc3ccccc3)CC2)cc1	-80.1
CC(=O)Oc1ccc(/C=C2/SC(=S)N(Cc3ccccc3)C2=O)cc1	10.2
CCC(CC)NC(=O)C1CCN(S(=O)(=O)c2cccs2)CC1	1.92
O=C(NC(=S)Nc1ccc(S(=O)(=O)N2CCCCCC2)cc1)c1cccs1	-5.3
O=C(CN1CCN(Cc2ccccc2Cl)CC1)N/N=C/c1ccco1	-21.8

SMILES	hERG current change (%, negative = inhibition) at 10uM [%]
Cl.NC1C=CC=C(C(=O)O)C1 (stereo not drawn)	3.23
O=C(C1CCCN(S(=O)(=O)c2ccccc2)C1)N1CCN(c2ccc(F)cc2)CC1 (stereo not drawn)	-75.7
Cn1ncc(Oc2ccc([N+](=O)[O-])cc2)c(Cl)c1=O	-71.2
Cc1cc(C)nc(SCc2ccc(C(=O)N/N=C/c3ccncc3)cc2)n1	-50.5
C=CCn1c(CSc2nc3ccccc3s2)nnc1SCC(=O)NCc1ccccc1	-43.9
O=C(c1ccc(OC2CCN(Cc3ccccc3C(F)(F)F)CC2)cc1)N1CCCCC1	2.01
O=C(CCNC(=O)c1ccco1)Nc1ccccc1OC(F)F	10.4
O=C(c1ccc(Cn2cc(Br)cn2)cc1)N1CCN(c2ccccc2)CC1	-57.4
CCOC(=O)N1CCN(C(=O)c2ccc(Cn3c(=S)[nH]c4ccc(Br)cc4c3=O)cc2)CC1	13.3
Cc1cccc(NC(=O)[C@@H](CC(C)C)NC(=O)[C@@H]2Cc3ccccc3CN2)c1	-40.7
CC(=O)N1CCN(c2ccc([N+](=O)[O-])c(-n3nc(C)cc3C)c2)CC1	-51.9
O=C(c1cccn2c(=O)c3ccc(Cl)cc3nc12)N1CCC2(CC1)OCCO2	-11.2
CSc1nc(NCC(C)O)c2c3c(sc2n1)CN(C)CC3 (stereo not drawn)	-42
Cc1cccc(N/N=C/c2ccc(C)s2)c1	19.7
Cc1cc(C(=O)Nc2nc3c(s2)CCCC3)no1	-16.8
Cc1nc2cc(C(=O)OCC(=O)Nc3cccc(Cl)c3)ccc2n1-c1ccccc1	-13.6
COc1ccc(/C=C/C(=O)N(c2ccccn2)C2CCCCC2)cc1OC	-6.44
Br.COc1cccc(CNCC2CCCO2)c1 (stereo not drawn)	13.9
Cc1cc2oc(=O)cc(CN3CCC(C)CC3)c2c(C)c1Cl	-2.84
CSc1nnc(-c2ccc(Cl)cc2Cl)o1	1.62
CCN(CC)c1cc(-c2ccccc2)ncn1.Cl	-16.5
COc1cccc(NC(=O)CSc2nc3ccccc3c(=O)n2CCCC(=O)NCC2CCCO2)c1 (stereo not drawn)	-70.3

SMILES	hERG current change (%, negative = inhibition) at 10uM [%]
COc1ccccc1NS(=O)(=O)c1cc2c(cc1C)NC(=O)CO2	-7.43
COc1cccc(C(=O)Nc2ccccc2F)c1	8.37
CCN(CC)CCCN1C(=O)C(=O)/C(=C(/O)c2ccc3c(c2)OCCO3)C1c1ccco1 (stereo not drawn)	-6.06
CN1CCN(c2ccc(Cl)cc2NC(=O)c2ccc(S(=O)(=O)N(C)C)cc2)CC1	1.58
CC(=O)c1ccc(S(=O)(=O)Nc2ccc(C(=O)N(C)CC(=O)Nc3cccc(C)c3C)cc2)cc1	14.5
CC(=O)c1ccc(NC(=O)C2CC2c2ccccc2)cc1 (stereo not drawn)	3.25
Cc1ccc(C(CNS(=O)(=O)c2ccc([N+](=O)[O-])cc2)N2CCN(C)CC2)cc1 (stereo not drawn)	-66.8
CCN[C@H]1CN(CCCOC)S(=O)(=O)c2sc(S(N)(=O)=O)cc21	2.51
O=C(NCc1cccnc1)NC1CC(=O)N(c2ccc3c(c2)OCCO3)C1 (stereo not drawn)	-0.536
Cc1ccc(CCNC(=O)C2CCCN(C(=O)N(C)C)C2)cc1 (stereo not drawn)	8.01
COCCNC(=O)CSc1nc2ccc(N3CCOCC3)cc2c(=O)n1CCc1ccccc1	-55.1
CN(C)Cc1c(C(=O)N/N=C/C=C/c2ccccc2)nnn1-c1nonc1N	-24.9
CCCn1ncc(CN2CCC(CO)(Cc3ccc(OC)cc3)CC2)c1C	-41.9
O=C(NCCCNc1ccnc2cc(Cl)ccc12)c1ccccc1F	-72.4
O=C(CCCN1C(=O)/C(=C/c2cccs2)SC1=S)Nc1cc([N+](=O)[O-])ccc1O	21.1
Cc1ccc(S(=O)(=O)N(C)c2ccccc2)cc1	-11.8
CCOC(=O)/C=C/[C@H]1CCc2cccc(Cl)c2O1	9.23
CCC(C)NC(=O)CCC(=O)Nc1ccc2nc(N3CCOCC3)cc(C)c2c1 (stereo not drawn)	2.55
COc1ccc(-c2cc(=[NH+]c3cccc(C(=O)O)c3)c3cc(C)ccc3o2)cc1.[O-][Cl+3]([O-])([O-])[O-]	-0.536
COc1ccc(CN(CC(=O)NCc2ccccc2)C(=O)CCC(=O)Nc2ccccn2)cc1	-21.1
Cc1nn(C)c(C)c1CCC(=O)NC1CC(C)(C)Cc2c1cnn2-c1ccccc1 (stereo not drawn)	-28.1
